Rows were chosen to be rich in hits. Some 6.3% of all compounds tested hit in one or more screens of this group.
DPM-DC inhibit: S. pneumoniae DPM-DC inhibitors, primary screen, biochemical, PK/LDH-coupled NADH fluorescence. diphosphomevalonate decarboxylase (Streptococcus pneumoniae D39). purified DPM-DC. calls only at 10 µM. hit rate 0.49% among 65,000;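 active means the 320 compounds with the highest percent inhibition in the single-dose primary screen, excluding strongly autofluorescent ones, cut at about 32% in these data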;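 further: kinetic rate of NADH fluorescence loss reporting ADP formed by the decarboxylase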
Spn MK inh: S. pneumoniae MK inhibitors, primary screen, biochemical, PK/LDH-coupled NADH absorbance | purified MK, PK/LDH-coupled NADH absorbance 340 nm | inhibition, % at 10 µM | hit rate 0.48% among 65,000;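 active means ranked among the strongest by inhibition in the single 10 µM screen, a fixed top-ranked set picked for dose follow-up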
Autofluor 339: intrinsic fluorescence of library compounds, ex339/em460 – biochemical, MLSMR library, data from DPM-DC assay, artefact control, profiling panel; fluorescence fold increase at 10 µM; AID 709, 2007; hit rate 5.5% among 65,000; compound autofluorescence, ex339/em460 nm, NADH buffer; stronger effect = higher value; 1 = no-compound wells, NADH background;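 active means at 10 µM, mean starting fluorescence two-fold or more over control wells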;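 further: signal is the first read of a kinetic run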
Spn PMK inh: S. pneumoniae PMK inhibitors, primary screen, biochemical, mevalonate pathway, pilot trial included; phosphomevalonate kinase (Streptococcus pneumoniae D39); purified PMK, PK/LDH-coupled NADH absorbance 340 nm; inhibition, % at 10 µM; hit rate 0.49% among 65,000;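 active means top-ranked compounds by inhibition in the single 10 µM screen, taking a fixed number of the strongest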
NADH coupling: inhibitors of PK/LDH coupling enzymes, profiling panel, artefact control, biochemical, MLSMR library | AID 774, 2007 | hit rate 0.02% among 65,000 | IC50, µM (titrated, usually from 10 µM) | coupled PK/LDH NADH assays, four targets;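 active means single-dose screening hits from any of four coupled enzyme assays that gave an IC50 when retested across doses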;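 further: the DPM-DC format reads NADH fluorescence rather than 340 nm absorbance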
Abs 340nm: compound light absorbance at 340 nm, profiling panel, artefact control, biochemical, MLSMR library, data from PS, PMK, MK assays; compound absorbance at 340 nm, fold over control; fold change at 10 µM; 65,000 tested, under 10 active;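 active means at 10 µM dose, initial 340 nm absorbance at least 2 fold that of control wells; inactive means change under 2 fold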;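 further: initial absorbance extrapolated from kinetic A340 decline of NADH oxidation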
Numbers stand for hits; i = inactive; nt = no result shown; + = active, no number; ! = not confirmed by another sample.

SMILES	DPM-DC inhibit	Spn MK inh	Autofluor 339	Spn PMK inh	NADH coupling	Abs 340nm
CCOc1ccc(S(=O)(=O)NCc2ccc(F)cc2)c2cccnc12	i	i	3.55	i	i	i
CCCOc1ccc(-c2nc(C#N)c(N3CCN(C)CC3)o2)cc1	nt	i	3.9	i	i	i
COC(=O)c1cc(OC)c(OC)cc1NC(=O)c1ccccc1	nt	i	2.17	i	i	i
CCN(CC)CCCNc1oc(-c2ccc(OC)c(OC)c2)nc1C#N	nt	i	3.9	i	i	i
Cc1ccc(OCC(=O)Nc2ccc(O)c(C(=O)O)c2)cc1C	nt	i	3.3	i	i	i
COCCNC(=O)c1cc2c(=O)n3cccc(C)c3nc2n(Cc2ccncc2)c1=N	nt	i	3.86	i	i	i
Nc1nnc(Cc2ccc(Cl)cc2)s1	i	i	i	i	i	i
Fc1cccc2sc(Nc3nnc(-c4ccccc4)o3)nc12	nt	i	4.9	i	i	i
CCOc1ccccc1C(=O)NCC(=O)OCC(=O)c1ccc2c(c1)OCCO2	i	i	i	26	i	i
N#CCCN1CCN(S(=O)(=O)c2ccc(S(=O)(=O)NC3CCCC3)cc2)CC1	i	i	i	i	i	i
COc1ccc(C2CCCN2C(=O)Nc2cccc(C(C)=O)c2)cc1OC (configuration not stated)	i	i	i	i	i	i
O=C1c2ccccc2NC(c2cnc3ccccc3n2)N1O (configuration not stated)	i	i	i	i	i	i
COc1ccc(CNC(=O)C(C)N(Cc2ccco2)C(=O)c2snc(C(N)=O)c2N)cc1 (configuration not stated)	i	i	2.24	i	i	i
COCc1cc(C)nc(N)c1C#N	nt	i	i	i	i	i
O=C(c1cccnc1)N1CCN(C(=O)c2cccs2)CC1	i	i	i	i	i	i
O=C(C1CCN(S(=O)(=O)c2cccc3cccnc23)CC1)N1CCN(c2ccc(Cl)cc2)CC1	i	i	i	i	i	i
O=C(Nc1cccc2nsnc12)c1cccs1	nt	i	3.6!	i	i	i
CCOc1ccc2oc(-c3ccccc3)c(C(=O)O)c2c1	nt	i	3.9	i	i	i
COc1cc(CN2CCC(C(=O)N3CCN(c4ccccc4F)CC3)CC2)ccc1O	i	i	i	i	i	i
CCCn1c(=NC(=O)c2ccncc2)c(C#N)cc2c(=O)n3cccc(C)c3nc21	nt	i	3.6	i	i	i
COC(=O)c1ccccc1NC(=O)Cn1cc(Br)cn1	i	i	i	i	i	i
O=C1CCCC(O)=C1C1C2=C(CCCC2=O)Oc2ccccc21 (configuration not stated)	i	i	i	i	i	i
CCN(CC)S(=O)(=O)c1ccc(C(=O)N2CCN=C2SCc2cccnc2)cc1	i	i	i	i	i	i
CCOC(=O)c1c(C)oc2c(CN3CCN(C)CC3)c(Br)c(OC)c(O)c12	i	i	i	i	i	i
Cc1cccc(CSC2=NCCN2C(=O)c2ccc(Br)o2)c1	i	i	i	i	i	i
SMILES	DPM-DC inhibit	Spn MK inh	Autofluor 339	Spn PMK inh	NADH coupling	Abs 340nm
CCC1c2ccc(C)n2CCN1C(=O)Nc1ccccc1C(=O)OC (configuration not stated)	i	i	2.5	i	i	i
O=S(=O)(c1ccc2nc(-c3ccco3)c(-c3ccco3)nc2c1)N1CCOCC1	i	i	2.2	i	i	i
CCCc1cc(=O)[nH]c(SCC(=O)NC2CCCCC2)n1	i	i	i	i	i	i
CCOc1ccc(-c2nc3n(c(=O)c2C#N)CCCS3)cc1	i	i	2.8	i	i	i
COc1cc(-c2nc3n(n2)C(c2cccc(OC)c2OC)C2=C(CCCC2=O)N3)cc(OC)c1OC (configuration not stated)	i	i	i	i	i	i
O=C(Nc1ccc2c(c1)OC1(CCCC1)O2)C1CC1	i	i	i	i	i	i
CCCOC(=O)CC1C(=O)NCCN1Cc1ccccc1C (configuration not stated)	i	i	i	i	i	i
COc1ccc(-c2nc(C#N)c(NCc3ccc(C)cc3)o2)cc1OC	nt	i	2.1	i	i	i
CCn1c(=O)c2cc(C(=O)NCCN3CCOCC3)sc2c2ccccc21	nt	i	2.1	i	i	i
O=C(CCCCn1c(=O)[nH]c2ccccc2c1=O)N1CCN(c2ncccn2)CC1	i	i	i	i	i	i
CCOc1ccc2oc(-c3ccccc3)c(C(=O)N3CCN(CCO)CC3)c2c1	nt	i	3.4	i	i	i
Cc1nn(CC(=O)Nc2nnc(CC(=O)N3CCCC3)s2)c(=O)c2ccccc12	i	i	i	i	i	i
N#Cc1cnc(SCCc2ccccc2)nc1N	i	i	i	i	i	i
O=C(c1ccccc1)c1ccc2nc(N3CCN(C(=O)c4ccco4)CC3)c3nncn3c2c1	i	i	i	i	i	i
Cc1ccc(-c2ccc(/C=N/c3ncn[nH]3)o2)cc1Cl	i	i	i	i	i	i
Cc1cc(=O)n2[nH]c(COc3ccccc3)nc2n1	i	i	i	i	i	i
C=CCNS(=O)(=O)c1cccc2cc(C(=O)O)c(O)cc12	i	i	2.26	i	i	i
COc1ccc(Br)cc1CNC(=O)C1CCN(S(=O)(=O)N2CCCC2)CC1	i	i	i	30.0	i	i
CC1=C(C(=O)OC(C)C)C(c2ccc(F)cc2)NC(=O)N1 (configuration not stated)	i	i	i	i	i	i
COC(=O)c1nonc1NCn1nnc2ccccc21	i	i	i	29	i	i
CCOC(=O)N1CCN(C(=O)CCc2c(C)nc3nc(C)nn3c2C)CC1	i	i	i	i	i	i
CCOC(=O)CCC(NC(=O)c1cncc(O)c1)C(=O)OCC (configuration not stated)	i	i	2.9	i	i	i
CSc1nc2[nH]c3c(c2c2nnnn12)CCCC3	nt	i	2.3	i	i	i
CCCN1C(=O)c2ccccc2NC1c1ccc(OC)cc1O (configuration not stated)	nt	i	5.02	i	i	i
COc1ccccc1N1CCN(C(c2cccs2)c2nnnn2C2CCCC2)CC1 (configuration not stated)	i	i	i	i	i	i
CCOC(=O)Cn1c2ccccc2c2nc3ccccc3nc21	i	i	2.89	i	i	i

Compound activity: PubChem, SRMLSC
